Test results from PubChem BioAssay (NCATS).
Results filed as inconclusive are left out. Calls of active or inactive are those of the source. The call rests on the fitted dose curve; in most records, active means well fitted inhibition curve with a large enough effect; inconclusive means small, poorly fitted or top-dose-only effect; inactive means flat fitted curve, though single readings scatter.

biological target: Calcium and integrin-binding protein 1 (Homo sapiens) (UniProt Q99828); assay: Primary qHTS for Identification of Calcium Integrin Binding Protein 1 (CIB1) Competitor (AID 1508620); details: CIB1-GST / FITC-alphaIIb peptide fluorescence polarization; series mostly up to 114 µM; activity change, negative = inhibition: at the top concentration; further: top concentration of the series differs between compounds
Sequence (Q99828 whole entry, looked up): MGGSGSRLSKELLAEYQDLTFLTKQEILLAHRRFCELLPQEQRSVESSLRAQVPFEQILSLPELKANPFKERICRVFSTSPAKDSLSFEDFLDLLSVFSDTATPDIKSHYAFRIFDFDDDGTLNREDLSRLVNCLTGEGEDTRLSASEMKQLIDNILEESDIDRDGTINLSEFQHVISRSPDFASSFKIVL
In short: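 Fluorescence polarization competition: GST-tagged CIB1 (1 uM final) preincubated with compound 15 min at room temperature, then FITC-labelled alphaIIb peptide (100 nM final) added. After 15 min at room temperature, polarization read at Ex 480/Em 540.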
On the % scale 0 is the no-effect control and ±100 the full control effect.

Compound	activity change, negative = inhibition
CCOc1ccc(CCNC(=O)c2cc3sccc3n2Cc2ccccc2)cc1OCC	0.206% (inactive)
Cc1ccc(CN(C)c2ncnc3ccc(-c4ccc(C#N)n4C)cc23)o1	17.4% (inactive)
COc1ccc(C2Nc3ccccc3C(=O)N2Cc2ccccc2)cc1COc1cccc(C)c1 (centres undefined)	-3.92% (inactive)
CCOC(=O)C1CCN(C(=O)C(C)(C)NC(=O)Nc2ccc([N+](=O)[O-])cc2)CC1	-18.8% (inactive)
Cc1cc2c(s1)c1cnn(Cc3c(F)ccc(Cl)c3F)c(=O)c1n2C	-0.826% (inactive)
Cc1ccc(CN(C)c2ncnc3ccc(-c4ccc(C(=O)O)o4)cc23)o1	1.6% (inactive)
COc1ccc(NC(=O)c2cccnc2C)cc1S(=O)(=O)Nc1ccc(Br)cc1	-1.18% (inactive)
O=[S+]([O-])(/C=C/c1nc(Nc2cc(F)cc(F)c2)c2ncn(CC(F)F)c2n1)c1ccccc1	3.18% (inactive)
CC(=O)Nc1sc2c(c1-c1nc3ccccc3s1)CN(C1COC1)C2	-15.4% (inactive)
N#Cc1ccc(-c2ccc(CNc3ccc(N4CCCCC4)cc3)o2)cc1	-10.2% (inactive)
CN(CCc1ccco1)c1ncnc2ccc(-c3ccc4c(c3)OCO4)cc12	-3.33% (inactive)
CC(C)(C)OC(=O)N1CCN(c2ccc(NCc3nnc(-c4ccc(C#N)cc4)o3)cc2)CC1	-0.469% (inactive)
Cn1c2ccsc2c2ncn(Cc3ccc(F)cc3)c(=O)c21	-1.3% (inactive)
Cc1csc(CNc2ncnc3ccc(-c4ccc5c(ccn5C)c4)cc23)c1	4.28% (inactive)
CCC(O)(c1nnc(NCc2ccc3c(-c4ccc(F)cc4)cc(=O)oc3c2)o1)C(F)(F)F (centres undefined)	-3.39% (inactive)
Fc1cccc(CNc2ncnc3ccc(-c4ccc5c(c4)OCO5)cc23)c1	4.84% (inactive)
Cc1ccc(C(=O)Nc2ccc(N3CCCCC3)cc2)cc1	1.78% (inactive)
CCNC(=O)c1ccc(-c2ccc3ncnc(NCc4nccs4)c3c2)o1	-17.2% (inactive)
Cc1cc(C)nc(NC(=S)N2CCN(c3cc(Cl)c(Cl)c(Cl)c3)CC2)c1	5.25% (inactive)
Cc1ccc(N2CCN(C(=S)Nc3cc(C)ccn3)CC2)cc1	-9.46% (inactive)

Compound	activity change, negative = inhibition
O=C(Nc1ccc(Cl)c(Cl)c1)Nc1cccc(-c2ccncc2)n1	6.27% (inactive)
Cn1c2cc(C(=O)O)sc2c2cnn(Cc3ccccc3F)c(=O)c21	-1.69% (inactive)
Cc1cc(C)nc(NC(=S)N2CCN(c3cc(C(F)(F)F)nc(C)n3)CC2)c1	-6.22% (inactive)
CC(C)(C)OC(=O)NCCCNc1ncnc2ccc(-c3ccc4c(c3)OCO4)cc12	20.9% (inactive)
Cc1noc(C)c1-c1ccc(Nc2nc(-c3ccncc3)nc3ccccc23)cc1F	14.7% (inactive)
O=C(OCC#CCSc1nnc(-c2ccc3ccccc3c2)o1)c1ccc(F)c(F)c1	1.42% (inactive)
Cc1cccc(CNc2ccc(S(=O)(=O)Nc3nccs3)cc2)c1O	-9.66% (inactive)
CC(C)c1ccccc1-c1nccc(NCc2ccc(-c3cccnc3)cc2)n1	-1.04% (inactive)
COc1ccc(C2Nc3ccccc3C(=O)N2Cc2ccco2)cc1COc1ccccc1C (centres undefined)	-4.54% (inactive)
N#Cc1ccc(-c2ccc(CNc3ccc(N4CCOCC4)cc3)cn2)cc1	-9.84% (inactive)
Cc1ccsc1CN(C)c1ncnc2ccc(-c3oc(-c4ccccc4)nc3C)cc12	0.991% (inactive)
CN(C)C(=O)c1ccc(-c2cc[nH]c(=O)c2N)cc1	1.87% (inactive)
Cc1ccc(CNc2ccc(N3CCNCC3)cc2)cc1	-8.02% (inactive)
COc1ccc(C2Nc3cccc(OC)c3C(=O)N2Cc2ccco2)cc1COc1c(C)cc(NC(C)=O)cc1C (centres undefined)	2.27% (inactive)
O=C(O)c1cccc(-c2noc(-c3ccccc3C(F)(F)F)n2)c1	-2.68% (inactive)
Cc1ccc(NC(=O)CN2C(=O)N/C(=C\c3cccn3-c3ccc(C(=O)NC#N)cc3)C2=O)cc1	8.03% (inactive)
O=C(Nc1ccc(N2CCOCC2)c(F)c1)Nc1nnc(-c2ccncc2)s1	-7.05% (inactive)
Cc1ccc(S(=O)(=O)Nc2ccc(C(=O)Nc3ncc(-c4ccccc4)s3)cc2)cc1	5.61% (inactive)
FC(F)(F)c1cc(N2CCN(C(=S)Nc3cc(Cl)ccn3)CC2)cc(C(F)(F)F)c1	3.84% (inactive)
